From PubChem BioAssay (EPA / NIEHS)
Inconclusive results are not listed. The source made the active and inactive calls. How the source made its calls, unless noted: active means hit-call score of the fitted dose curve at least 0.9, where 1 is the maximum; inactive means score below 0.9.

Columns and labels:
[1] = read-out: Monocyte Chemoattractant Protein-1 (MCP1), CCL2 (gene 6347); test: BSK_LPS_MCP1: BioMAP Diversity Plus: LPS Assay for Monocyte Chemoattractant Protein-1 (MCP1) Biomarker Activity (AID 2283081); details: primary human HUVEC with PBMC; actives raise or lower the signal;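 on AC50: secreted MCP-1 protein quantified by ELISA in culture supernatant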
In short: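 Human umbilical vein endothelial cells co-cultured with PBMC, LPS-stimulated; secreted MCP-1 measured by ELISA 24 h after compound addition. Bidirectional curve fitting against DMSO baseline; SRB total-protein staining in parallel cultures for cytotoxicity.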

[2] = read-out: Tissue Factor, F3 (gene 2152); test: BSK_LPS_TissueFactor: BioMAP Diversity Plus: LPS Assay for Tissue Factor Biomarker Activity (AID 2283084); details: primary human HUVEC with PBMC; actives raise or lower the signal
In short: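 Human umbilical vein endothelial cells co-cultured with PBMC were dosed with compound. Cell-surface CD142 was measured by ELISA 24 h later. Activity was fitted bidirectionally against DMSO, with SRB total-protein staining in parallel cultures for cytotoxicity.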

[3] = read-out: Tumor necrosis factor (Homo sapiens) (UniProt P01375); test: BSK_LPS_TNFa: BioMAP Diversity Plus: LPS Assay for Tumour Necrosis Factor alpha (TNFa) Biomarker Activity (AID 2283085); details: primary human HUVEC with PBMC; actives raise or lower the signal
In short: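 Human umbilical vein endothelial cells co-cultured with PBMC were exposed to test chemical and TNFa measured by ELISA 24 h after dosing. Bidirectional curve fitting was done relative to DMSO as negative control and baseline.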

[4] = read-out: Vascular cell adhesion molecule 1 (VCAM1), VCAM1 (gene 7412); test: BSK_LPS_VCAM1: BioMAP Diversity Plus: LPS Assay for Vascular cell adhesion molecule 1 (VCAM1) Biomarker Activity (AID 2283086); details: primary human HUVEC with PBMC; actives raise or lower the signal
In short: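 Human umbilical vein endothelial cells co-cultured with peripheral blood mononuclear cells under LPS stimulation were exposed to test chemical for 24 h. VCAM-1 levels were then measured by ELISA, with bidirectional curve fitting relative to DMSO as negative control and baseline.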

CD38, CD38 (gene 952) = test: BSK_SAg_CD38: BioMAP Diversity Plus: SAg Assay for CD38 Biomarker Activity (AID 2283087); details: primary human HUVEC with PBMC; actives raise or lower the signal
In short: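 Fluorescence ELISA of cell-surface CD38 served as the read-out, with either increase or decrease fitted against DMSO controls. Cells were a human umbilical vein endothelium plus PBMC co-culture under SEB/TSST-1 stimulation, measured 24 h after dosing.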

CD40, CD40 (gene 958) = test: BSK_SAg_CD40: BioMAP Diversity Plus: SAg Assay for CD40 Biomarker Activity (AID 2283088); details: primary human HUVEC with PBMC; actives raise or lower the signal
In short: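 HUVEC plus PBMC co-culture, superantigen-activated, with CD40 read by ELISA 24 h after dosing. Curves fitted in both directions against DMSO. Overt cytotoxicity checked by parallel SRB total-protein staining.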

[5] = read-out: Monocyte Chemoattractant Protein-1 (MCP1), CCL2 (gene 6347); test: BSK_SAg_MCP1: BioMAP Diversity Plus: SAg Assay for Monocyte Chemoattractant Protein-1 (MCP1) Biomarker Activity (AID 2283090); details: primary human HUVEC with PBMC; actives raise or lower the signal
In short: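 MCP-1 levels in the endothelial–PBMC SAg co-culture were quantified by ELISA at 24 h post-dosing; both increases and decreases versus DMSO scored. Cytotoxicity monitored by SRB total protein in parallel cultures.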

[6] = read-out: E-selectin (Homo sapiens) (UniProt P16581); test: BSK_SAg_Eselectin: BioMAP Diversity Plus: SAg Assay for Eselectin Biomarker Activity (AID 2283091); details: primary human HUVEC with PBMC; actives raise or lower the signal
In short: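 Human umbilical vein endothelial cells co-cultured with peripheral blood mononuclear cells, SAg system. E-selectin is measured by ELISA 24 h after dosing and fitted bidirectionally against DMSO. Cytotoxicity is checked by SRB staining of parallel cultures.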

[7] = read-out: Monokine induced gamma interferon (MIG), CXCL9 (gene 4283); test: BSK_SAg_MIG: BioMAP Diversity Plus: SAg Assay for Monokine induced gamma interferon (MIG) Biomarker Activity (AID 2283092); details: primary human HUVEC with PBMC; actives raise or lower the signal
In short: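 HUVEC plus human PBMC co-culture, chemicals dosed and MIG (CXCL9) quantified by ELISA at 24 h. Bidirectional curve fitting against DMSO as negative control and baseline, so both gain and loss of signal count as activity.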

[8] = BSK_SAg_PBMCCytotoxicity: PBMC Cytotoxicity Assessment in the BioMAP Diversity Plus: SAg Assay (AID 2283093); details: primary human HUVEC with PBMC;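 further: PBMC viability measured as Alamar Blue reduction fluorescence at 546/580 nm; fitted both ways against DMSO so a hit may be loss or gain of signal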;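 on AC50: PBMC superantigen activated with SEB plus TSST-1 one hour after compound addition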
In short: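 Human umbilical vein endothelial cells co-cultured with PBMC; PBMC (75,000/well) pre-treated with compound 1 h, then activated with SEB and TSST-1 (20 ng/mL final each) for 90 h. Alamar Blue added 6 h, fluorescence 546/580 nm; bidirectional fit versus DMSO.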

[9] = read-out: Interleukin-8 (IL8), CXCL8 (gene 3576); test: BSK_SAg_IL8: BioMAP Diversity Plus: SAg Assay for Interleukin-8 (IL8) Biomarker Activity (AID 2283094); details: primary human HUVEC with PBMC; actives raise or lower the signal
In short: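 Human umbilical vein endothelial cells co-cultured with peripheral blood mononuclear cells; IL-8 measured by ELISA 24 h after chemical dosing. Bidirectional concentration-response fitting used DMSO as negative control and activity baseline.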

[10] = BSK_SAg_Proliferation: Cell Proliferation Assessment in the BioMAP Diversity Plus: SAg Assay (AID 2283095); details: primary human HUVEC with PBMC;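 further: relative cell number as total protein by SRB absorbance in sub-confluent culture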
In short: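 Human umbilical vein endothelial cells co-cultured with peripheral blood mononuclear cells; total protein measured by sulforhodamine B staining (0.1% SRB after 10% TCA fixation), absorbance at 560 nm, at 96 h. Bidirectional fit against DMSO baseline.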

[11] = BSK_SAg_SRB: Viability Assessment in the BioMAP Diversity Plus: SAg Assay (AID 2283096); details: primary human HUVEC with PBMC;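 further: cells read one day after compound addition; hits may be either gain or loss of signal compared with DMSO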
In short: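 Endothelial/PBMC primary human co-culture; compound 24 h; fix 10% TCA, stain 0.1% SRB, A560; protein content as cytotoxicity proxy; bidirectional curve fit, DMSO = baseline.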

[12] = read-out: Macrophage colony-stimulating factor (MCSF), CSF1 (gene 1435); test: BSK_LPS_MCSF: BioMAP Diversity Plus: LPS Assay for Macrophage colony-stimulating factor (MCSF) Biomarker Activity (AID 2283083); details: primary human HUVEC with PBMC; actives raise or lower the signal
In short: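 HUVEC–PBMC co-culture, M-CSF measured by ELISA 24 h after chemical dosing. Fitted in both directions relative to DMSO as negative control; overt cytotoxicity assessed by SRB total-protein staining in parallel cultures.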

[13] = target: Cytochrome P450 3A4 (Homo sapiens) (UniProt P08684); test: NVS_ADME_hCYP3A4: NovaScreen (NVS) CYP450-related Enzyme Activity (ADME) Assay for human CYP3A4 (AID 2283110; active means hit-call score of the fitted dose curve at least 0.9, where 1 is the maximum)
Chain of Cytochrome P450 3A4 (Homo sapiens) (P08684 whole entry, looked up): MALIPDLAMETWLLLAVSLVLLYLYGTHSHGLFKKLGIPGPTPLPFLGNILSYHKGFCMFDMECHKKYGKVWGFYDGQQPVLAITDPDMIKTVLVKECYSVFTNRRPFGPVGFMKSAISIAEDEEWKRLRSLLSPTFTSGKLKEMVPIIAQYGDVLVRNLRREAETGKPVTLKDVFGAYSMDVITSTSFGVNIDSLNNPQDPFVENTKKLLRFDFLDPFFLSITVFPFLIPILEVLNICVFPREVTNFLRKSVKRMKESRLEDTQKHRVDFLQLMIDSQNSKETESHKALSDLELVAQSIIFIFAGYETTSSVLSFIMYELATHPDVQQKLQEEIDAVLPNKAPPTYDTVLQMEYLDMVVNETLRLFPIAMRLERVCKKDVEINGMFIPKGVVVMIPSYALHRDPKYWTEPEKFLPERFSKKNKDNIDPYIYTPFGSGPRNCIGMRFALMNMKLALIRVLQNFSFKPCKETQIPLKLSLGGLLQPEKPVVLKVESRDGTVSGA
In short: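 Cell-free assay using insect-cell-expressed human CYP3A4 with a fluorogenic substrate; fluorescence intensity was read 0.33 hour after dosing. Loss of signal relative to acetonitrile vehicle indicated inhibition. Primary single-concentration screen at 10 uM, in duplicate, then concentration series.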

[14] = target: human CYP19A1, CYP19A1 (gene 1588) (UniProt P11511); test: NVS_ADME_hCYP19A1: NovaScreen (NVS) CYP450-related Enzyme Activity (ADME) Assay for human CYP19A1 (AID 2283098; active means hit-call score of the fitted dose curve at least 0.9, where 1 is the maximum;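 further: potency for inhibitors seen as loss of fluorescent enzyme signal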)
Chain of human CYP19A1, CYP19A1 (gene 1588) (P11511 whole entry, looked up): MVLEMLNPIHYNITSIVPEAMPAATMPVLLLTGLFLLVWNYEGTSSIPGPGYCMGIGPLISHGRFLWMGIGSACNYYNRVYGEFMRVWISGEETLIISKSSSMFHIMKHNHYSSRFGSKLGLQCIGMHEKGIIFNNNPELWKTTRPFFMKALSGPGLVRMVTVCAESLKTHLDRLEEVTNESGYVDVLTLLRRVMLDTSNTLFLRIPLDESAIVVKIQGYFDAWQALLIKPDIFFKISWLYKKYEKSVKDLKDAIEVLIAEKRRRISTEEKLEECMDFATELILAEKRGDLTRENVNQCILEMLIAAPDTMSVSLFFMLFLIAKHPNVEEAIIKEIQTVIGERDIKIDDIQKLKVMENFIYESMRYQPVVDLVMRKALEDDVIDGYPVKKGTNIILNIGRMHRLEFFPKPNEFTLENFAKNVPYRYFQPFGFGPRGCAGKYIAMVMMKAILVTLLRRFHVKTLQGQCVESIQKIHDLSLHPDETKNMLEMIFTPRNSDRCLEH
In short: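 Cell-free enzyme assay with recombinant protein and a specific fluorogenic substrate, read by fluorescence intensity 0.5 h after dosing. Primary screen ran in duplicate at 10 uM; actives were retested in concentration series. Loss of signal versus acetonitrile baseline.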

Measured: AC50

Chain of Tumor necrosis factor (Homo sapiens) (P01375 whole entry, looked up): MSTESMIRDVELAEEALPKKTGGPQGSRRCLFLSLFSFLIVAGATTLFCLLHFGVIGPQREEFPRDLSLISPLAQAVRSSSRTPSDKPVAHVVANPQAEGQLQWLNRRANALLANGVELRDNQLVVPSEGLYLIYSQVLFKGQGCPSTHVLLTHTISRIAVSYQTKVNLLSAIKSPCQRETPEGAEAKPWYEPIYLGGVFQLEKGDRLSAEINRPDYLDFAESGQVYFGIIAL
Chain of E-selectin (Homo sapiens) (P16581 whole entry, looked up): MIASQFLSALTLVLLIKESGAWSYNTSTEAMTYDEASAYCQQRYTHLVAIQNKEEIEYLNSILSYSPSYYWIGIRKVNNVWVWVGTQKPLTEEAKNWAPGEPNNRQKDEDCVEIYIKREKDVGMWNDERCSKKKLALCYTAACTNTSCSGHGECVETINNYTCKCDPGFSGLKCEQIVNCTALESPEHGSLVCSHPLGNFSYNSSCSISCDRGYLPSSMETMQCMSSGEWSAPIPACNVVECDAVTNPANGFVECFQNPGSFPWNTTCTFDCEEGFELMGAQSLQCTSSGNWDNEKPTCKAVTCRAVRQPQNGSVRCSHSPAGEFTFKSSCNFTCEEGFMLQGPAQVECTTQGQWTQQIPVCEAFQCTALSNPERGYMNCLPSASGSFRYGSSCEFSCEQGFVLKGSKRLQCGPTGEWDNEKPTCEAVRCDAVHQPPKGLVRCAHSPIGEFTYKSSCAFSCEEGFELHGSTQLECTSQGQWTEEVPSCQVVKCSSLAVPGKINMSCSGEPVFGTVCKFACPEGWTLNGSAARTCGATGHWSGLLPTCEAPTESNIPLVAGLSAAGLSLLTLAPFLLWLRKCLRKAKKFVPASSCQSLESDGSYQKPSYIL

O=C(O)c1cn(C2CC2)c2cc(N3CCNCC3)c(F)cc2c1=O
not listed: [12] | [13] | [14]
inactive: all other assays above

CCCCCCCCC=O
not listed: [13] | [14]
inactive: all other assays above

C=C(C)C(=O)O[C@H]1C[C@@H]2CC[C@@]1(C)C2(C)C
inactive: [3]
active: [1] 31.1 µM | [12] 29.9 µM | [2] 36.8 µM | [4] 30.6 µM | CD38, CD38 (gene 952) 33.8 µM | CD40, CD40 (gene 958) 31.8 µM | [5] 34.1 µM | [6] 34 µM | [7] 36.3 µM | [8] 33.1 µM | [9] 35.3 µM | [10] 30.7 µM | [11] 30.9 µM

C=C[Si](OCC)(OCC)OCC
not listed: [13] | [14]
inactive: all other assays above

CC[Si](OC(C)=O)(OC(C)=O)OC(C)=O
not listed: [13] | [14]
inactive: all other assays above

O=C=NC1CCC(CC2CCC(N=C=O)CC2)CC1 (stereo not given)
active: [2] 3.97 µM | [3] 2.2 µM | [8] 13.3 µM | [10] 33.5 µM
not listed: [13] | [14]
inactive: all other assays above

O=C1OC2(c3cc(Br)c(O)c(Br)c3Oc3c2cc(Br)c(O)c3Br)c2c(Cl)c(Cl)c(Cl)c(Cl)c21
active: [1] 4.59 µM | [12] 5.42 µM | [2] 8.77 µM | [4] 5.55 µM | CD38, CD38 (gene 952) 5.04 µM | CD40, CD40 (gene 958) 6.57 µM | [5] 5.24 µM | [6] 6.53 µM | [7] 23.1 µM | [8] 23.5 µM | [10] 21.3 µM | [11] 18.2 µM
inactive: [3] | [9] | [13]

CC(C)c1ccc(C(C)C)cc1
not listed: [13] | [14]
inactive: all other assays above

Cc1ccc(C(C)C)cc1O
active: [14] 3.83 µM

CCCCC/C=C/C=C/C=O
active: [1] 33.5 µM | [12] 33.2 µM | [2] 31.9 µM | [3] 30.8 µM | [4] 30 µM | CD38, CD38 (gene 952) 31.7 µM | CD40, CD40 (gene 958) 20 µM | [5] 31.2 µM | [6] 28.3 µM | [7] 35.6 µM | [8] 20 µM | [9] 20 µM | [10] 14.2 µM | [11] 31.5 µM

c1ccc2sc(SN(C3CCCCC3)C3CCCCC3)nc2c1
inactive: [1] | [2] | [4] | [5] | [6] | [7]
active: [12] 5.57 µM | [3] 5.77 µM | CD38, CD38 (gene 952) 7.65 µM | CD40, CD40 (gene 958) 7.96 µM | [8] 5.28 µM | [9] 3.23 µM | [10] 11.4 µM | [11] 11.4 µM

CCc1c(C)cc(N)c(CC)c1N
not listed: [13] | [14]
inactive: all other assays above
